The list is not random: actives were taken first. Their share in the collection is about 1.9%.
BRCA1 expr up – qHTS Assay to Identify Small Molecule Activators of BRCA1 Expression; MCF7-BRCA1-FFLuc reporter, luminescence, 48 h; response scale: scaled: vehicle 0%, 10 µM genistein 100%; actives 1.1% (n = 380,000); Potency, µM (series often up to 46.1 µM), most hits filed as activators; also: nearly all actives have a fitted effect of over 80% in size
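MCF7 cells carrying a BRCA1-firefly luciferase reporter (2000 cells/well, phenol-red free MEM) were attached for 2 h at 37 °C, then given compounds for 48 h. Luminescence was read 15 min after luciferase reagent; activity normalized to genistein (10 microM) and DMSO.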
NPSR antag – qHTS Assay for Antagonists of the Neuropeptide S Receptor: cAMP Signal Transduction; actives 1% (n = 220,000); CHO-NPSR cells, cAMP TR-FRET, antagonist mode; Potency, µM (series often up to 38.3 µM), hits mostly inhibitors; AID 1461, 2008; also: nearly all actives have a fitted effect of over 50% in size
IL-2 act – qHTS of IL-2 Activators. IL-2 activation reporter assay, cell-based qHTS; stimulated with anti-CD3/CD4/CD28 beads; in transgenic mouse T cells. actives 0.065% (n = 360,000). activation, % (series mostly up to about 46 µM); in the data active = activation above about 50%; inconclusive = mostly about 30% to 49%
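First, unstimulated transgenic mouse T cells were exposed to compound for 60 min. Next, anti-CD3/anti-CD4-coated beads with anti-CD28 were added. Finally, after 18 h at 37 degrees C, EGFP and DsRed were imaged.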
RXFP1 antagonist – qHTS Assay for Antagonists of the Relaxin Receptor RXFP1. HEK293-RXFP1, relaxin-stimulated cAMP HTRF, 30 min; hits give low values. activity change, negative = inhibition, % at 57.5 µM. actives 0.59% (n = 350,000). AID 1259400, 2018;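 active = activity change of -60% or lower, but not beyond a set lower limit; inconclusive = change between -60% and -40%, or beyond the set limit; inactive = change above -40%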
Target sequence (Q9HBX9 whole entry, looked up): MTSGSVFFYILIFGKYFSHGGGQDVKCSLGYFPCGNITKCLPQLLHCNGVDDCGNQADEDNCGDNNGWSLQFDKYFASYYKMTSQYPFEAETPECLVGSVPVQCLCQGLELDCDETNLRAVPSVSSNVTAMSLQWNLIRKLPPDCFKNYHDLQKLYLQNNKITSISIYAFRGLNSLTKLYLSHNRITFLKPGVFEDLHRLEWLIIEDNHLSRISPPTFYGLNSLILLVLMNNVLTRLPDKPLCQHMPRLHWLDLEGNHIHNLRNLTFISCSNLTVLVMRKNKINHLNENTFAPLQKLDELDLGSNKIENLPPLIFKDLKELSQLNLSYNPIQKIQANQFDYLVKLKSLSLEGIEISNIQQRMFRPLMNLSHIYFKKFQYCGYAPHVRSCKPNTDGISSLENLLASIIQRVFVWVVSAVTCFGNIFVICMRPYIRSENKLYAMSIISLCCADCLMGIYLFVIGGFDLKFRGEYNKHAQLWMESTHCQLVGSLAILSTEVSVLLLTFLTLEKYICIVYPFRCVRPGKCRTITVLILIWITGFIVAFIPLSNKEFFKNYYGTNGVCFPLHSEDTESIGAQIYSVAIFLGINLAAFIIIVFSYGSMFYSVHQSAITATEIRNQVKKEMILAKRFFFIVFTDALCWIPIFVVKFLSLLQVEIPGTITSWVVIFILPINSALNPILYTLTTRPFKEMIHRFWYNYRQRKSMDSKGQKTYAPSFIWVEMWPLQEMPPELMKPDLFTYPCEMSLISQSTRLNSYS
RXFP1 agonist – qHTS Assay for Agonists of the Relaxin Receptor RXFP1 | Relaxin receptor 1 (Homo sapiens), Q9HBX9 | HEK293T-RXFP1 cAMP TR-FRET, 30 min; response scale: percent of porcine relaxin response, buffer zero | Potency, µM (doses to about 57.5 µM), actives largely listed as activators | actives 0.3% (n = 370,000) | AID 2676, 2010; also: nearly all actives have a fitted effect of over 60% in size
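Agonist response is measured as cAMP accumulation in an RXFP1-transfected HEK293T line under PDE4 inhibition. Values are scaled between buffer-only and 29 nM porcine relaxin, and EC50s come from standard Hill equation fits.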
Giardia killer – Small Molecules that selectively kill Giardia lamblia: qHTS; actives 0.15% (n = 340,000); Giardia lamblia trophozoite viability; AID 540267, 2011; activity change, % at 7.66 µM, hits read low; in the data active = activity change below about -80%; inconclusive = between about -30% and that limit;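 also: parasites exposed to compound for two days anaerobically before the ATP read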
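Media and compound were dispensed first, then trophozoites at 100 cells/well; plates sat 48 hrs at 37 deg C without oxygen before ATP luminescence reagent was added and read after 15-30 min at room temperature.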
A number is an active result; - = inactive; ? = inconclusive; . = not tested or not shown; [ ] = another dose, or the depositor's remark. Unless noted, calls follow the shape of the dose curve; as a rule, active = well fitted curve in the direction sought with a large enough effect; inconclusive = small, poorly fitted or top-dose-only effect, or another doubt; inactive = no such curve, though single readings can be large; an effect the other way counts as inactive or inconclusive.

SMILES | BRCA1 expr up | NPSR antag | IL-2 act | RXFP1 antagonist | RXFP1 agonist | Giardia killer
CN(C)/C=C1\N=C(c2ccc3c(c2)OCO3)OC1=O | 7.9µM | - | - | - | - | -
CCN(CC)c1ccc(NC(=O)c2cccc(C)c2OC)c(C)c1 | 4.47µM | - | - | - | - | -
C=CCNC(=O)/C(C#N)=C/c1cc(Br)ccc1OC | - | - | - | -68 | - | -
O=S(=O)(c1ccc(S(=O)(=O)N2CCCC2)cc1)N1CCCCCC1 | - | - | - | - | - | -
COC(=O)C(C)(C)ONC(=O)Nc1ccccc1Cl | - | - | - | -64.6 | - | -
COCCNC(=O)c1c(-c2ccccc2)c(-c2ccccc2)nn(C)c1=O | . | . | . | - | - | .
CCN(CC)/[N+]([O-])=N/Oc1cc(O/N=[N+](\[O-])N(C)C)c([N+](=O)[O-])cc1[N+](=O)[O-] | . | . | . | . | . | -
Cc1ccc(NS(=O)(=O)c2cc(NC(=O)c3ccc4c(c3)NC(=O)CS4)ccc2C)c(C)c1 | - | - | - | -63 | - | -
N#Cc1ccccc1Cn1cc(/C=N/Nc2ccc([N+](=O)[O-])cn2)c2ccccc21 | - | - | 74 | - | - | -
O=C(Oc1c(CN2CCOCC2)cc(Cl)c2cccnc12)c1ccc(F)cc1 | - | 5.01µM | - | - | - | -
O=c1[nH]n2c(=O)c3c([nH]c2c1N=Nc1cccc(C(F)(F)F)c1)CCCC3 | - | 13µM | - | - | - | -
COc1cccc(-c2nc(SCC(=O)NC3CCCC3)c(-c3ccc(F)cc3)[nH]2)c1 | . | . | . | ? | - | .
Cc1cccc(Nc2nc(-c3ccc(F)cc3)cs2)n1 | - | . | - | -77.8 | - | -
C=CCC(O)[C@H](Cc1cnc2ccccc2c1)[C@H](/C=C/CCCC)c1ccccc1 (some centres not stated) | . | . | . | . | . | -
O=C(CSc1ncc(-c2ccc(F)cc2)[nH]1)N1CCCCC1 | 11µM | - | - | - | - | -
CC(=C/c1ccco1)/C=N/N1CCN(c2ccccc2)CC1 | -[1.84 µM] | - | - | - | - | -
CC(=O)C[n+]1cccc2cc(Cl)ccc21 | - | . | . | . | . | .
CCOc1ccc(N(C)c2ccc(/C=C3/SC(=S)NC3=O)cc2)cc1 | - | . | - | ? | - | -
O=C(N/N=C/c1c[nH]c2ccccc12)c1cccc(O)c1 | 13µM | . | - | - | - | -
Cc1ccc(F)cc1NC(=O)CCC(=O)c1cccs1 | - | - | - | - | - | -
CCOC(=O)/C(=N\Nc1ccccc1)P(=O)(c1ccccc1)c1ccccc1 | - | 10µM | - | - | - | -
CCOC(=O)N1CCN(C(=O)c2cc3c(s2)-c2c(C)cccc2OC3)CC1 | - | . | - | - | - | ?
CCc1ccccc1NC(=O)C1CCN(c2nn3c(=O)cc(C)nc3s2)CC1 | - | . | . | . | - | .
Cc1cc2nc(C)c(Cl)c(=O)n2[nH]1 | - | - | - | - | - | ?
O=C(Oc1c(CN2CCOCC2)cc(Cl)c2cccnc12)c1cccs1 | - | ? | - | - | - | -
SMILES | BRCA1 expr up | NPSR antag | IL-2 act | RXFP1 antagonist | RXFP1 agonist | Giardia killer
CC1CCC(NC(=O)C2COc3ccccc3O2)CC1 (configuration not stated) | 10µM | . | - | - | - | -
COCCCNC(=O)c1ccc(Cn2c(=O)c3ccccc3n(CC(N)=O)c2=O)cc1 | - | . | . | . | - | .
O=C1C=CC(=O)C(C2=C3C(=O)N(CCc4ccccc4)CC(=O)N3CCC2)=C1 | - | 10µM | - | - | - | -
COC(=O)c1cc(Cl)c(NC(=O)c2ccc(C(C)(C)C)cc2)cc1OC | 3.5µM | - | - | - | - | -
CN1C(=O)/C(=C\C(=O)c2cccs2)c2ccccc21 | - | - | - | -97.6 | - | -
CCOc1c2c(c(-c3ccc4c(c3)OCO4)c3cc(OC)c(OC)cc13)C(=O)OC2 | - | . | . | . | . | -
Cc1ccc(C(=O)Cc2cc3ccccc3oc2=O)c(C)c1 | 4µM | . | - | - | - | -
c1cncc(-c2nnc(-c3ccco3)o2)c1 | - | - | - | - | - | -
O=C(Nc1ccccc1N1CCN(C(=O)c2ccccc2)CC1)c1ccc([N+](=O)[O-])o1 | - | . | - | - | - | -86
O=C1S/C(=C\C=C\c2ccco2)C(=O)N1c1ccccc1 | 3.55µM | - | - | ? | - | -
Cc1ccc(/C=C/C(=O)c2ccc([N+](=O)[O-])o2)cc1 | - | . | - | . | - | -
C=C1C=C(C(F)F)n2ncc(C(=O)NCc3ccc(OC)c(OC)c3)c2N1 | - | . | . | . | . | .
Cc1ccc(CNC(=O)Nc2cccc(C)c2)cc1 | 8.91µM | - | - | - | - | -
COc1cc2c(=O)n(Cc3ccccc3Cl)c(=O)n(CC(=O)Nc3ccc(C)c(C)c3)c2cc1OC | - | . | . | . | ? | .
CC(Oc1ccccc1F)C(=O)N1CCC(c2nc3ccccc3o2)CC1 (configuration not stated) | . | . | . | - | - | .
CCOC(=O)C1(Cc2cccc(OC)c2)CCN(C/C=C/c2ccc(OC)cc2)CC1 | - | - | - | -81.9 | - | -
Cc1c2ccccc2nc2c(F)c(N(C)C)c(F)c(F)c12 | 12.6µM | - | - | - | - | -
CC(C)CCC(O)(c1ccccc1)C(CN1CCOCC1)c1ccccc1 (configuration not stated) | - | . | - | -80 | - | -
OC1(c2ccc(Cl)cc2)CN(c2ccccc2)C2=[N+]1CCS2 (configuration not stated) | - | 10µM | - | - | - | -
O=C(/C=C/c1ccccc1)Nc1ccc(Cl)cn1 | 3.55µM | - | - | - | - | -
CCC[n+]1c(/C=C/c2c(OC)cc(OC)cc2OC)ccc2ccccc21 | - | . | . | . | . | .
COc1ccc(C(=O)Cc2cc3ccccc3oc2=O)cc1 | 4.5µM | . | - | - | - | -
COc1ccc(-n2c(C)cc(/C=C3\SC(=O)NC3=O)c2C)cc1 | 11.2µM | . | - | - | - | -
COc1ccc(-n2cc(-c3ccccc3)c3c(=O)[nH]cnc32)cc1 | - | - | - | - | - | -
Cc1ccc2nc(-c3cccnc3)cc(C(=O)N3CCN(c4ccc([N+](=O)[O-])cc4)CC3)c2c1 | - | 5.01µM | - | - | - | -
SMILES | BRCA1 expr up | NPSR antag | IL-2 act | RXFP1 antagonist | RXFP1 agonist | Giardia killer
Cc1c(C(=O)Nc2cccc(F)c2)oc2c1-c1nn(Cc3c(F)cccc3Cl)cc1CC2 | . | . | . | ? | - | .
Cc1ccc(CNC(=O)c2ccc(C)s2)cc1 | 13µM | . | - | - | . | -
Cc1cccc(CSc2cn(CC(=O)N3CCOCC3)c3ccccc23)c1 | 3.5µM | - | - | - | - | -
O=c1c2ccccc2sn1-c1cc(S(=O)(=O)N2CCOCC2)ccc1N1CCCCC1 | - | . | . | . | . | -
CC(=O)Oc1ccc2occ(C(=O)c3ccccc3)c2c1 | 7.1µM | . | - | - | . | -
CCOc1ccc(N(CCCCO)C(=S)NC(=O)c2ccc(C)c(Br)c2)cc1 | - | - | - | -89.5 | - | -
O=c1[nH]n2c(=O)c3c([nH]c2c1N=Nc1cccc(Cl)c1)CCC3 | - | - | - | - | - | -
